Test results as given in the supplement of paper PMC3414501.
Counter-ions that a name gives are not always drawn. A number with no mark means an inactive call.

How the values were obtained:
[1] = test system: S. cerevisiae SK1 pCDA2-eGFP (USY613), sporulating; test: CDA2-GFP sporulation assay sensitivity score (z-score vs DMSO controls); higher = stronger inhibition of sporulation, active = hit call of the paper;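 further: active if sensitivity score above 5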
[2] = test system: S. cerevisiae AD1-9 (efflux-pump deficient), vegetative growth in YPD; test: growth sensitivity score (doubling time z-score vs DMSO controls); higher = slower growth, strongly negative scores also mark growth inhibition (complete suppression), active = hit call of the paper
How it was run: (§1)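 Rich medium in microtiter plates was seeded with Saccharomyces cerevisiae strains BY4741 and AD1-9 at an OD600 of 0.065, and compounds were added as a 1:100 dilution of DMSO stock. A Tecan GENios reader recorded optical density every 15 min for 24 hours, with eight solvent-only wells in each experiment. Average doubling time was the time to reach a set generation point divided by generation number. The growth sensitivity score was the compound mean minus the solvent-only mean, divided by the solvent-only standard deviation.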

[3] = test system: S. cerevisiae BY4741 (wild-type), vegetative growth in YPD; test: as above
How it was run: as §1

Row | SMILES | CDA2-GFP sporulation assay sensitivity score [1] | growth sensitivity score [2] | growth sensitivity score [3]
1 | CC(C)/N=c1\cc2n(-c3ccc(Cl)cc3)c3ccccc3nc-2cc1Nc1ccc(Cl)cc1 [Clofazimine] (stock concentration (mM, diluted 1:100): 10) | 0.66 | 108 (active) | 61.3 (active)
2 | C[C@H](N[C@@H](CCc1ccccc1)C(=O)O)C(=O)N1CCC[C@H]1C(=O)O [Enalaprilat] (stock concentration (mM, diluted 1:100): 10) | 1.04 | -0.82 | 0.34
3 | Cc1nc2ccccn2c(=O)c1CCN1CCC(C(=O)c2ccc(F)cc2)CC1 [Pirenperone] (stock concentration (mM, diluted 1:100): 10) | 13.6 (active) | -0.84 | -0.59
4 | Nc1c2c(nc3c1CCC3)CCCC2 [Amiridine] (stock concentration (mM, diluted 1:100): 10) | 2.39 | 4.09 (active) | 4.93 (active)
5 | CN(C)CCOC(c1ccccc1)c1ccccc1 [Diphenhydramine hydrochloride] (stock concentration (mM, diluted 1:100): 10) | 2.11 | 3.46 (active) | 0.81
6 | COCCCOc1ccnc(C[S+]([O-])c2nc3ccccc3[nH]2)c1C (stereo unspecified) [Rabeprazole] (stock concentration (mM, diluted 1:100): 10.6) | 11.4 (active) | 31.5 (active) | 12.2 (active)
7 | Nc1[nH]c(=O)ncc1F [5-Fluorocytosine] (stock concentration (mM, diluted 1:100): 10.5) | 0.12 | 36.6 (active) | 54.5 (active)
